Compounds with a hit are over-represented: about 8.1% of the library has one in this group of screens.
Gal4-VP16 FLuc: inhibits Gal4-VP16 luciferase reporter, ROR gamma counter-screen; Drosophila S2 Gal4-VP16 UAS-luciferase, luminescence, 20 h; 310,000 tested, 3.5% active; Potency, µM (top dose mostly 53.6 µM), for inactives: top-dose activity, negative = inhibition, actives largely listed as inhibitors;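 further: Gal4-VP16 expression switched on by copper sulfate through the metallothionein promoter; on the % scale 0 is the no-effect control and ±100 the full control effect; nearly all actives have a fitted effect of over 50% in size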
ClpP mod: qHTS Assay for Activators of ClpP; ATP-dependent Clp protease proteolytic subunit (Bacillus subtilis (strain 168)), P80244; purified B. subtilis ClpP, FRET peptide cleavage, 20 min; Potency, µM (top dose mostly 57.5 µM), for the others: at the top dose activity change, negative = active; 340,000 tested, 1.9% active; AID 651965, 2013; active means well fitted falling curve with a large enough effect; inconclusive means small, poorly fitted or top-dose-only effect; inactive means no such curve, though single readings can be large or run the other way; further: the source files actives as falling curves though it sought activators and does not explain the sign; nearly all actives have a fitted effect of over 65% in size
Target sequence (P80244 whole entry, looked up): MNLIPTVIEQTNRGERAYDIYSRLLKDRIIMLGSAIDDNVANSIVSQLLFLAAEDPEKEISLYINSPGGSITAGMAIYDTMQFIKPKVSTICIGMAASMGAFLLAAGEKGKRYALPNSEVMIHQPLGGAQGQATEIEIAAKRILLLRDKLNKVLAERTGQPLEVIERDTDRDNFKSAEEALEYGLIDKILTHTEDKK
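FRET quenching reversal measured ClpP activation: 10 microg/mL B. subtilis ClpP at pH 8 with the FRET-FV decapeptide, read at 430 nm after 320 nm excitation. The 20-min minus 0-min signal was scaled between DMSO/no-enzyme wells and ADEP (5.8 microM final).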
Epigenetic reg: epigenetic control regulation, reporter derepression; 280,000 tested, 0.2% active; AID 1865; Potency, µM (doses to about 53.9 µM), for the others: at the top dose GFP activation, most hits filed as activators; murine LDR cells, GFP reporter derepression, 30 h; further: % of control where 0% means no effect; nearly all actives have a fitted effect of over 60% in size
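Derepression of a silenced CMV-GFP reporter in murine LDR cells is scored by enumerating GFP-positive cells with a laser-scanning microplate cytometer after 30 hours of treatment at 37 C.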
RORg inh: ROR gamma (mouse) transcription inhibition; 310,000 tested, 5.4% active; AID 2551; Potency, µM (series often up to 53.6 µM), without a hit: at the top dose activity change, negative = inhibition, most hits filed as inhibitors; Drosophila S2 Gal4-RORgamma UAS-luciferase reporter, 20 h; P51450; further: on the % scale 0 is the no-effect control and ±100 the full control effect; nearly all actives have a fitted effect of over 60% in size
Target sequence (P51450 whole entry, looked up, the tested form may be a part): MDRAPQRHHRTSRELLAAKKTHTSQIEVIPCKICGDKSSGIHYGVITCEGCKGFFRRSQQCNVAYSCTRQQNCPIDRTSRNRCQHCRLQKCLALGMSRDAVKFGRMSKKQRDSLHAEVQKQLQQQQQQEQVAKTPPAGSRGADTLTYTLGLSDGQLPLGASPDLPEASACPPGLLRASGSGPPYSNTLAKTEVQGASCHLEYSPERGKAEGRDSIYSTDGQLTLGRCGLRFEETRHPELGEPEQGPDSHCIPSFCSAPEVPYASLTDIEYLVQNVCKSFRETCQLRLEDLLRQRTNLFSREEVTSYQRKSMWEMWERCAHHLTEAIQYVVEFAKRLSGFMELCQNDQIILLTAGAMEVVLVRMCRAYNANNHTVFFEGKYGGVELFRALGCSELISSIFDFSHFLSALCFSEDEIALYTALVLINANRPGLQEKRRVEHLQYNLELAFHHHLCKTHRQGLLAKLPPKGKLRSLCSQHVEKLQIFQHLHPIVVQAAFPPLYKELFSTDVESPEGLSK
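Stably transfected Drosophila Schneider cells are the test system, with ROR gamma fused to Gal4 and luciferase under UAS control; luminescence is read after 20 hr of 700 uM copper sulfate induction at ambient temperature.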
PINK1 modulator: modulators of PINK1 expression; 410,000 tested, 0.2% active; PINK1 immunofluorescence, high-content cytometry, 24 h; Potency, µM (series often up to 76.6 µM), for inactives: top-dose activation (PINK1 increase), most hits filed as activators; active means well fitted activation curve with a large enough effect; inconclusive means small, poorly fitted or top-dose-only effect; cell line not stated here; further: % of control where 0% means no effect; nearly all actives have a fitted effect of over 65% in size
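A stable cell line was treated with compounds at 5 concentrations for 24 hours, with CCCP as control. PINK1 levels and mitochondrial localization were measured by immunofluorescence with mitochondrial, cell and nuclear markers after fixation, read by laser-scanning cytometry.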
Sfp PPTase inh: Sfp phosphopantetheinyl transferase inhibition; Biochemical Sfp PPTase activity, qHTS; Potency, µM, for the others: largest response in the series, negative = inhibition, actives largely listed as inhibitors; 310,000 tested, 3.5% active;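 further: the enzyme is Sfp with the accession as filed and its product quenches rhodamine fluorescence; 0% = enzyme reaction without inhibitor and -100% = no enzyme wells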
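Compounds were incubated with enzyme (final 15 nM) for 15 min at room temperature before substrate addition started the reaction. Fluorescence at 525 nm excitation, 598 nm emission was recorded immediately and after 30 minutes.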
Numbers without * were called inactive; ? = inconclusive; nt = not tested or not shown; [ ] = remark or other dose. Unless noted, the call rests on the fitted dose curve; in most records, active means well fitted curve in the direction sought with a large enough effect; inconclusive means small, poorly fitted or top-dose-only effect, or another doubt; inactive means no such curve, though single readings can be large; an effect the other way counts as inactive or inconclusive. Potency means the concentration at half of the fitted maximal effect.

SMILES	Gal4-VP16 FLuc	ClpP mod	Epigenetic reg	RORg inh	PINK1 modulator	Sfp PPTase inh
CC(=O)Nc1ccc(NC(=O)CSc2ccc(-c3ccco3)nn2)cc1	-11.3%	-1.3%	-2.9%	3.4%	16.7%	44.7µM*
COc1ccc(C)cc1NC(=O)CCCN1C(=S)NC(C)(C)CC1C (stereo not drawn)	4.47µM*	1.6%	-0.9%	1µM*	?	2.3%
Cc1sc2ncn(CC(=O)Nc3ccc(F)cc3Cl)c(=O)c2c1S(=O)(=O)N1CCN(c2ncccn2)CC1	nt	-16.0%	-0.1%	nt	0.6%	nt
COC(=O)C1=C(C)N(C)C(=O)NC1c1ccc(O)c(OC)c1 (stereo not drawn)	-16.4%	-1.9%	0.0%	?	0.0%	-4.0%
COC(=O)C1CCN(Cc2ccc3c(c2)CN(C(=O)c2sc(C)nc2C)CCO3)CC1	nt	nt	nt	nt	-0.2%	nt
Cc1cccc(/C=N/NC(=O)c2ccc3c(c2)OCCO3)c1O	2.51µM*	nt	nt	3.55µM*	nt	4.2%
Cc1ccc(/C=N/n2c(COc3ccccc3)n[nH]c2=S)o1	7.8%[10 µM]	0.6%	1.3%	?	-0.3%	44.7µM*
COc1ccc(-c2nn(-c3ccccc3)cc2/C=N/O)cc1OC	1.78µM*	-4.6%	nt	1µM*	2.9%	12.8%
CC(C)c1c(C(=O)NCc2cccnc2)cnn1-c1nccc(-c2cccs2)n1	nt	nt	nt	nt	0.0%	nt
Cc1c(NC(=O)Nc2ccccc2C(F)(F)F)sc2nc3n(c(=O)c12)CCC(C)CC3 (stereo not drawn)	nt	-2.4%	0.0%	nt	2.5%	nt
N/C(=N\OC(=O)COc1ccc2ccccc2c1)c1ccccn1	-85.0%	-0.2%	3.2%	?	4.9%[38.3 µM]	89.1µM*
CCOc1ccc(-n2c(-c3ccccc3)nnc2-c2ccccc2)cc1	1.5%	-0.3%	1.1%	-5.1%	-1.5%	-1.0%
Cn1c(N2CCOCC2)c(/C=N/O)c2ccccc21	6.8%[10 µM]	nt	6.9%[10.1 µM]	-1.1%	0.9%	6.7%
COc1cccc(CNC(=O)CSC2=Nc3ccccc3C3=NC(C(C)C)C(=O)N23)c1 (stereo not drawn)	nt	?	-4.4%	nt	0.7%	nt
CCC1=NN(C(=O)C(=O)NCCc2ccccc2)C(O)(C(F)(F)F)C1 (stereo not drawn)	1.78µM*	1.1%	0.0%	0.631µM*	nt	6.7%
Cn1c(=O)c2c(nc(NCc3ccco3)n2CCc2ccccc2)n(C)c1=O	7.94µM*	-0.6%	-0.5%	12.6µM*	1.8%	11.4%
CC(C)c1ccccc1NC(=O)CN1C(=O)c2cccc3cccc1c23	nt	-3.2%	1.0%	nt	7.0%	nt
CC(C)CC(=O)N1C/C=C\C[C@@H](c2ccc(Cl)cc2)N(Cc2ccc(Cl)cc2)C(=O)[C@@H]1Cc1ccccc1	nt	0.6%	nt	nt	nt	nt
CC(=O)OC[C@H]1O[C@@H](O/N=C\[C@@H](C)[C@H](OCc2ccccc2)C(C)C)[C@H](OC(C)=O)[C@@H](OC(C)=O)[C@H]1OC(C)=O	-0.7%[10 µM]	nt	3.4%[10.1 µM]	12.4%[10 µM]	nt	4.7%
Fc1ccc(/C=N/NC(=S)Nc2cccnc2)cc1F	1.3%	0.2%	-2.1%	-2.2%	0.2%	-5.2%
Fc1cccc(C2NN=C(c3ccccc3)S2)c1 (stereo not drawn)	?	nt	3.8%	?	-0.8%	13.6%
C[C@@]12CCc3occc3[C@H]1CC[C@@]13C[C@@H](CC[C@H]12)[C@@](O)(CO)C3	0.7%	nt	nt	-18.7%	nt	23.3%
Cc1[nH]n(-c2ccccc2)c(=O)c1C(=O)c1ccc([N+](=O)[O-])cc1	-5.3%	nt	0.1%	36.3%	1.6%	9.6%
Cc1ccc(-n2nc(C)c3c(C(=O)NCc4ccc(F)cc4)cc(C)nc32)cc1	nt	148.7%	0.0%	nt	1.8%	nt
O=C(N[C@@H]1c2ccccc2C2(CCN(Cc3c(O)ccc4ccccc34)CC2)[C@H]1O)c1ccccc1	nt	nt	nt	nt	0.3%	nt
SMILES	Gal4-VP16 FLuc	ClpP mod	Epigenetic reg	RORg inh	PINK1 modulator	Sfp PPTase inh
Nc1nonc1-n1nnc(C(=O)N/N=C/c2ccc(OCc3ccc(F)cc3)cc2)c1COc1ccccc1	?	3.7%	0.0%	7.08µM*	-0.3%	31.1%
CNC(=S)N/N=C/c1cn(Cc2ccc(F)cc2)c2ccccc12	1.12µM*	-11.0%	1.5%	0.891µM*	3.4%	4.7%
CC1=C(C(=O)Nc2ccc(Cl)cc2)C(C(C)C)n2nc(SCc3cccc(C)c3)nc2N1 (stereo not drawn)	nt	-12.4%	-1.8%	nt	1.7%	nt
Cc1cc(NC(=O)/C=C/c2ccccc2Cl)n(-c2nc3ccccc3[nH]2)n1	1.26µM*	0.8%	3.2%	1.78µM*	2.9%	-27.4%
Cc1ccc(Cc2cnc(NC(=O)c3ccco3)s2)cc1	5.62µM*	-2.7%	1.0%	?	nt	4.8%
COC(=O)c1ccc(Oc2cc(C)nc(-n3nc(C)cc3C)n2)cc1	3.16µM*	-1.9%	-0.3%	0.282µM*	13.7%[38.3 µM]	16.4%
O=C(Nc1ccccc1)N1CCc2ccccc2C1	3.2%	-1.2%	-2.2%	-2.3%	0.9%	1.9%
COc1cc2cc(CN(CCCN3CCOCC3)C(=O)Nc3ccccc3F)c(=O)[nH]c2cc1OC	-4.9%	nt	0.1%	-2.2%	-1.7%	14.2%
Cc1ccc(CNC(=O)C2CCN(C(=O)c3cnn(-c4ccccc4)c3-n3cccc3)CC2)cc1	nt	-1.8%	0.0%	nt	0.9%	nt
CC1(C)SC(=S)N(/N=C/c2ccccc2)C1N(O)C(=O)Nc1ccc([N+](=O)[O-])cc1 (stereo not drawn)	3.55µM*	0.6%	-0.9%	?	31.6µM*	32.9%
CC(C)(C)NC(=O)CSc1nc2ccc(NC(=O)CSc3nnnn3Cc3ccccc3)cc2s1	11.2µM*	-0.4%	-0.3%	-41.0%	-0.4%	6.7%
CC(=O)Nc1nonc1-c1nc2ccccc2n1Cc1ccccc1Br	nt	25.1µM*	-1.1%	nt	5.6%	nt
CC1CN(C(=O)c2cc(-c3ccc(Cl)s3)nc3ccccc23)CC(C)O1 (stereo not drawn)	nt	28.2µM*	nt	nt	0.6%	nt
Cc1nnc(SCC(=O)c2ccc([N+](=O)[O-])cc2)s1	-2.1%	nt	0.0%	?	1.8%	50.1µM*
CCCc1ccc(-c2cc(C(=O)N3CCN(c4ccccn4)CC3)c3ccccc3n2)cc1	14.1µM*	-22.6%	nt	11.2µM*	3.6%	1.8%
Cc1ccc(S(=O)(=O)N2CCN(Cc3cc(Br)ccc3O)CC2)cc1	nt	2.3%	-1.6%	nt	-0.3%	nt
CCOC(=O)c1sc(NC(=O)C(C)Oc2ccc(OC)cc2)c(C(=O)OCC)c1C (stereo not drawn)	nt	-3.5%	2.7%	nt	1.1%	nt
Cc1ccc(NC(=O)Cn2cc(S(=O)(=O)Cc3ccc(F)cc3)c3ccccc32)cc1Cl	nt	-2.9%	-0.2%	nt	?	nt
OC(CN1CCN(c2ccccn2)CC1)Cn1c2ccc(Cl)cc2c2cc(Cl)ccc21 (stereo not drawn)	?	-20.1%	0.0%	-31.9%	1.7%	-3.6%
COCCOC(=O)C1=C(C)NC(=O)NC1c1cn(-c2ccccc2)nc1-c1ccccc1 (stereo not drawn)	nt	-2.6%	0.0%	nt	2.0%	nt
OC1(c2cccnc2)CCN(Cc2ccc3c(c2)CN(Cc2cccc(C(F)(F)F)c2)CCO3)CC1	nt	nt	nt	nt	-0.6%	nt

High-throughput results as filed in PubChem.
